# According to PubChem BioAssay AID504339 (National Center for Advancing Translational Sciences (NCATS), 2011):
# In all, about 390,000 compounds went through this assay and about 17,000 (4.4%) were called active. Roughly 8% stayed inconclusive and do not appear here. Shown is part of a subset that was picked to be rich in actives. Unmarked numbers belong to inactive results. Calls come from the whole dose curve; as a rule, active = well fitted inhibition curve with a large enough effect; inconclusive = small, poorly fitted or top-dose-only effect; inactive = no such curve, though single readings can be large or run the other way.
# Target: Lysine-specific demethylase 4A (Homo sapiens) (UniProt O75164)
# Sequence (O75164 whole entry, looked up, the tested form may be a part): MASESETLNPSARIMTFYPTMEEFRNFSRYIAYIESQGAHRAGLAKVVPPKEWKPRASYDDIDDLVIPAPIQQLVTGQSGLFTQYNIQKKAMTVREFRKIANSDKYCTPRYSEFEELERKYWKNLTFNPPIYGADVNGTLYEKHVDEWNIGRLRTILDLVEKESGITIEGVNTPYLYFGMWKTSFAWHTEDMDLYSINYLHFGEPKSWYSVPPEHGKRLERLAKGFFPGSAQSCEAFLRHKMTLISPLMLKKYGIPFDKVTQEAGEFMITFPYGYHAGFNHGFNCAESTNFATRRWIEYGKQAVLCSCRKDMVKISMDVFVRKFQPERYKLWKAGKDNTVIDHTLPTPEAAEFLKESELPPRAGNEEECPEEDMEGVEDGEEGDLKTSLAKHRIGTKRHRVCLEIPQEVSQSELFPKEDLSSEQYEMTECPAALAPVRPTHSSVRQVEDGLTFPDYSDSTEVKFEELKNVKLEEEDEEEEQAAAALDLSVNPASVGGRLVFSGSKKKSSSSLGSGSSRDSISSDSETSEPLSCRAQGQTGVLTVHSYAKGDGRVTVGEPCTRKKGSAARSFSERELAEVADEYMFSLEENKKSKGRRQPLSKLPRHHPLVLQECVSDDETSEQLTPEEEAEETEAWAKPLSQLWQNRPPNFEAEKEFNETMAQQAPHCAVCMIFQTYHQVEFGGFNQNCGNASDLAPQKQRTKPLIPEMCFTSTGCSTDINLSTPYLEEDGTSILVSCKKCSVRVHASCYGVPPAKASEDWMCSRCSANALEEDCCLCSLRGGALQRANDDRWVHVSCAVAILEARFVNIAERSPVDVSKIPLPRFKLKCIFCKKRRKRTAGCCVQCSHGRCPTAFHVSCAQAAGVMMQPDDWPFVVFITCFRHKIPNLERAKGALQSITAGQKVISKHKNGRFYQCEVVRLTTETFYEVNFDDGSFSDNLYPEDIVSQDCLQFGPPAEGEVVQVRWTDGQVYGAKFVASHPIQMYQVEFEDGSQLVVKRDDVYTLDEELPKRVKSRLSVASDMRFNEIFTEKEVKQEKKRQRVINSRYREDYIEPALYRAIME
# Test: qHTS Assay for Inhibitors of JMJD2A-Tudor Domain; note: nearly all actives have a fitted effect of over 50% in size
# Settings: AlphaScreen JMJD2A-Tudor / H3K4me3 peptide binding; series mostly up to 114 µM; activity change, negative = inhibition: at the top concentration
# Excerpt: JMJD2A is a jumonji-domain-containing lysine demethylase that uses Fe(II) together with 2-OG to effect oxidative demethylation of histones. Methylation is one of many […] modification that affect epigenetic transcription. […] It is proposed that the functions of JmjD2A binding to the histones, is to maintain marks after they are installed and to spread the modifications by […], establishing a self-propagating cycle for rapid methylation over a large area of chromatin. […] Thus, small molecule targeting of the JMJD2A-tudor domain interaction with its target methylhistone mark is expected to enable sophisticated experiments probing the fine regulatory pathways leading to selective demethylation of a given methyllysine locus based on the methylation state of adjacent histone marks. A quantitative high throughput AlphaScreen has been developed to identify small molecule inhibitors based on a protocol published by NCGC and SGC [4].
# Although AlphaScreen has significant advantages with its utility in a variety of epigenetic target assays, the primary screening data provided in this deposition should be used with caution due to the prevalence of screening artifacts. The top compound concentration tested was high (>100uM) in this assay, which increases number of actives and potential artifacts. An AlphaScreen counterscreen is highly recommended to be run against any putative actives to eliminate non-specific artifacts. Alternatively, one can use other AlphaScreen assays in PubChem to filter out promiscuous hits.
# [1] Lee, J. et al. Distinct binding modes specify the recognition of methylated histone H3K4 and H4K20 by JMJD2A-tudor. Nat Struct Mol Biol. 15(1); 109-11. 2008. PMID: 18084306
# [2] Yasgar, et al. Compound Management for Quantitative High-Throughput Screening. JALA. 2008 Apr;13(2):79-89. PMID: 18496600
# [3] Inglese, et al. Quantitative high-throughput screening: a titration-based approach that efficiently identifies biological activities in large chemical libraries. Proc Natl Acad Sci. 1;103(31):11473-8. 2006. PMID: 16864780
# [4] Quinn et al. A homogeneous method for investigation of methyl-dependent protein-protein interactions in epigenetics. Nucleic Acids Res., 38(2):e11. 2010. PMID: […]
# [5] Baell,Holloway. New substructure filters for removal of pan assay interference compounds (PAINS) from screening libraries and for their exclusion in bioassays. J Med Chem. 53(7):2719-40. 2010. PMID: 20131845
# NIH Molecular Libraries Probe Production Network [MLPCN]
# NIH Chemical Genomics Center [NCGC]
# Structural Genomics Consortium (SGC)
# To each well of a 1,536w plate, 2ul of JMJD2A-Tudor (final 100nM) and 1ul biotinylated histone peptide methylated at Lys4 [b-H3(1-18)K4me3] (final 50nM) were added in 1x PBS buffer, pH 7.4, containing 0.01% Tween-20, using a nanoliter dispenser. Formation of a protein-peptide complex proceeded at room temperature for 30 min. A Kalypsys pin-tool transferred 23nl of library compound solution in DMSO to each well. Following a 30 min incubation of the protein-peptide complex with compounds at room temperature, a mixture of 40 µg/mL each streptavidin-coated donor and nickel chelate acceptor AlphaScreen beads (final 10 µg/mL) was added in a 1ul dispense for a final volume of 4ul, followed by a brief centrifugation (1000 rpm, 1 min). Plates were incubated protected from the light for 20 min at room temperature. Microplates were then read on an EnVision multilabel plate reader using the 1,536 plate HTS AlphaScreen aperture (excitation time 80 ms, measurement time 240 ms).
# % is set by controls: 0 for no effect and ±100 for the full control effect; potency is the fitted concentration of half-maximal effect.
Structure (SMILES),"activity change, negative = inhibition",Potency
Cc1nc2c(c(C)nn2-c2ccccc2)c(C)c1CCC(=O)NCCc1ccc(Cl)cc1,–,inactive
COc1ccc2ncc3c(-c4ccc(C)c(C)c4)nn(CC(=O)NC4CCCC4)c3c2c1,-12.3%,–
CC1CCCN(c2cc3c(cc2F)c(=O)c(S(=O)(=O)c2cccc(Cl)c2)cn3Cc2ccccc2)C1 (centres undefined),-8.25%,–
N=c1c2c3c(sc2ncn1CCCN1CCOCC1)CCCCC3,-17.2%,–
CCOc1ccccc1NC(=O)Cn1nnc(C(=O)Nc2ccc(C)c(C)c2)c1N,-27%,–
O=c1[nH]c2ccccc2s1,-15%,–
Cc1ccc(Cl)cc1NC(=O)Cc1ccc(-n2c(C)nc3cccnc32)cc1,-6.21%,–
C#CCOCCOCCOCCNc1nc(N2CCN(C(=O)C([C@@H](C)O)n3cc([C@@H](N)CCCCN)nn3)CC2)nc(N2CCN(C(=O)[C@H](CCCCN)n3cc(CN)nn3)CC2)n1 (some centres undefined),–,79.4 µM (active)
O=S(=O)(c1cccs1)N1CCN(CCOc2ccccc2)CC1,-7.9%,–
COc1cc(OC)cc(-c2nnc(SCC(=O)Nc3ccc(C(=O)O)cc3)s2)c1,-26.1%,–
O=C(CCC1CCCN(C(=O)Cc2ccc(F)cc2)C1)N1CCN(c2ccccn2)CC1 (centres undefined),2.46%,–
CCC(C)(C)n1nnnc1C(c1ccc(OC)c(OC)c1)N1CCN(C(=O)c2ccco2)CC1 (centres undefined),–,79.4 µM (active)
Cc1ccc(CNC(=O)Cn2c(=O)ccc3cc(S(=O)(=O)N4CCCC4)ccc32)cc1,-0.323%,–
O=C(CCCOc1ccccc1)NCc1ccco1,-7.14%,–
Cc1ccccc1CSc1nnc(-c2cccnc2)n1N,-12.4%,–
Cc1ccc(-n2c(C)cc(C(=O)CSc3nnc4ccccn34)c2C)cc1,-20.1%,–
CC1=C(C(=O)OCC(C)C)C(c2ccc(OCc3ccccc3)cc2)N2C(=O)CCSC2=N1 (centres undefined),-15.6%,–
Cc1cccc(N2CCN(c3ccc(NC(=O)/C=C\C(=O)O)cc3)CC2)c1,-14.3% [at 11.4 µM],–
S=C(NCCC1=CCCCC1)Nc1ccccc1,-2.58%,–
O=C(Nc1cc(C(F)(F)F)ccc1Cl)c1cc2nc(-c3ccc4c(c3)OCO4)cc(C(F)(F)F)n2n1,0%,–
CCOc1cc(C(=O)Nc2nnc3n2CCS3)cc(OCC)c1OCC,-10.6%,–
N#Cc1ccccc1CN1C(=O)S/C(=C/c2cccn2-c2cccc(C(=O)O)c2)C1=O,–,56.2 µM (active)
COc1ccccc1CNC(=O)C(Cc1ccccc1)NS(=O)(=O)c1ccc2c(c1)oc(=O)n2C (centres undefined),-15.5%,–
COc1ccc(NC(=O)CCCc2nnc3n(CCC(C)C)c(=O)c4sccc4n23)c(OC)c1,-32.6%,–
CCC1=Nc2cc(C(=O)NCCCOC(C)C)ccc2Sc2ccc(C)cc21,-26.2%,–

Structure (SMILES),"activity change, negative = inhibition",Potency
CCOC(=O)c1cnc(SCC(=O)NCc2ccco2)nc1N,-19.4%,–
Cc1cccc(OCC(O)CN2CCN(CCN3C(=O)c4cccc5cccc(c45)C3=O)CC2)c1C (centres undefined),–,39.8 µM (active)
COc1ccc(CNC(=O)CC2Oc3ccc(C)cc3NC2=O)cc1 (centres undefined),-3.27%,–
CSCc1nnc(NC(=O)c2ccc(S(=O)(=O)N3CCCCC3C)cc2)o1 (centres undefined),–,50.1 µM (active)
O=C(Nc1ccc2nc(SCCOc3ccccc3Cl)sc2c1)c1ccco1,-7.62%,–
COC(=O)CN1C(=O)C(O)=C(C(C)=O)C1c1ccc([N+](=O)[O-])cc1 (centres undefined),–,31.6 µM (active)
COc1ccc(CNC(=O)c2cc3c(=O)[nH]c4ccccc4c3s2)cc1,4.33%,–
CCc1ccc(NC2Nc3cc(C)nn3S2)cc1 (centres undefined),–,22.4 µM (active)
Cc1ccc(Cl)cc1NC(=O)CSc1nc2ccccc2nc1Cc1ccccc1,-0.649%,–
CCN(CC)c1cc(NC2CCCCC2)c2c3c(onc13)-c1ccccc1C2=O,–,8.91 µM (active)
CCN(Cc1ccccc1)Cc1c(O)ccc2c(=O)c(-c3ccc(Cl)cc3Cl)coc12,2.42%,–
O=C(O)c1ccc(-n2nc(-c3ccccc3)c3ccccc3c2=O)cc1,-7.69%,–
COc1cccc(NC(=O)N2CCN(C(=O)c3nsc4ccccc34)CC2)c1,0%,–
CCOC(=O)c1c(C)[nH]c(CCC(=O)Nc2ccc(OC)c(OC)c2)c1C,-27.9%,–
COc1ccccc1N1CCN(C(CNC(=O)C(=O)NCc2ccc(C)cc2)c2cccnc2)CC1 (centres undefined),-1.64%,–
COc1ccccc1C(=O)NC(=O)COC(=O)c1ccco1,-12.8%,–
COc1ccc(N(CC(=O)NCC2CCCO2)C(=O)CCC(=O)Nc2nccs2)c(OC)c1 (centres undefined),-22.1%,–
CSc1ccc(CCNC(=O)c2cc(C)nc3c2c(C)nn3-c2cccc(F)c2)cc1,7.77%,–
COc1ccc(NC(=O)c2ccc3nc(C(C)C)oc3c2)cc1OC,-1.92%,–
CCc1ccc(NC(=O)CN2CCSc3ccc(S(=O)(=O)N4CCCC4)cc32)cc1,-30%,–
CCOc1cc(C2c3c(-c4ccc(Br)cc4)n[nH]c3C(=O)N2c2ccc(Cl)cc2)ccc1O (centres undefined),-21%,–
Cc1ccc(S(=O)(=O)CC(=O)NC(C)c2ccccc2)cc1 (centres undefined),-13.7%,–
COc1ccccc1NC(=O)c1sc2nc(C)c(C(=O)Nc3ccc(Cl)cc3)c(-c3ccc(Br)cc3)c2c1N,-2.39%,–
Fc1ccc(-c2nn(-c3ccccc3Cl)c3c2cnc2ccccc23)cc1,-10.6%,–
